In the supplement of paper PMC11417369:
± gives the standard deviation of the averaged measurements. Whole data set: some 25,000 sequences, median “ln(normalized median fluorescence intensity)” near 8.6, cut for the highest 2% near 10. The sample holds the highest values, similar sequences and a random draw of the others, so the mix is not that of the screen.

These sequences were tested on PfAP2-EXP AP2 domain (GST-tagged) (assay: gcPBM binding intensity (ln(normalized median fluorescence intensity)); higher = stronger DNA binding).
Outline: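 The binding buffer was 1× PBS containing 1% milk, 0.2 mg/ml BSA, 0.5% salmon testes DNA and 0.03% Triton X-100. In it, GST-tagged P. falciparum DNA-binding domains expressed in E. coli were applied for 1 h to an Agilent 4 × 180k array of primer-extended double-stranded 36-bp intergenic genomic probes plus negative controls. Binding intensity, read with Alexa488 anti-GST antibody and a 488 nm scan, is the highest Masliner-normalised natural-log median intensity across replicate spots of either probe orientation.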

Sequence	gcPBM binding intensity (ln)
TATAACAAAATATTCACACATATAAGTAAATAAAGG [CACACA_site5777]	8.73 ± 0.28
AAAAAAAAAAAATTCACACACATATAAAAAATTAAG [CACACA_site728]	8.39 ± 0.45
AAATGTTGAAATGATACACACATATAAATATAAATA [CACACA_site7229]	8.53 ± 0.42
ATGGGACATATATATACACACATATATATATATATA [CACACA_site1202]	10 ± 0.21
TAAAAAATATACATTCGTACATATATATTATATATA [XGTACX_site7918]	8.12 ± 0.25
TATTCCCCCAAACACACACACACACCCACATACCAC [CACACA_site2304]	9.33 ± 0.23
TATAATAATACGTATTGTACTATTAGGTTAATTCGT [XGTACX_site264]	8.34 ± 0.33
TTAAAAGAAAATAGGTGTACACATAATATATACATA [XGTACX_site7697]	8.92 ± 0.057
ATATAATAATTGTACACATGCACACACAAATATTAT [TGCATGCA_site204]	8.9 ± 0.29
TTACGATCATCAATATGTACATATATATATATATAT [XGTACX_site4301]	10.2 ± 0.3
AAAAATATAACCGTTACACACAAAATAATATGAGAA [CACACA_site3773]	8.72 ± 0.43
ATATATATATATATATGTACATATATTTGTAATGTC [XGTACX_site8074]	10.2 ± 0.43
GCATATATCAAATATCGTACATTTTTTAAATTAAAA [XGTACX_site3994]	8.42 ± 0.47
TATAATGAGGATAATAGTACATATGAATACAAAAAA [XGTACX_site3665]	8.86 ± 0.45
AAAAATAAAATAAAGAAGGAAAATAAAAAAATAAGG [CACACA_negctrl_site1811]	8.79 ± 0.44
TTTTCCAGTAAATATTTTTTTATAATATTTATATAT [CACACA_negctrl_site387]	8.3 ± 0.4
AAAGGATATAGACACACACACACATATATATATATA [CACACA_site2200]	10.2 ± 0.14
TATATATATTATATATGTACATATTATATATATATA [XGTACX_site7300]	9.46 ± 0.17
AAGAATATTATAAACACACACTTTATAAAGAATTAT [CACACA_site4241]	8.51 ± 0.52
ATTTATTATTATATCACACATAATATATTAAATGAT [CACACA_site5821]	8.28 ± 0.39
